# Most compounds without a hit are left out; they make up all but 0.92% or so of the library.
# CIT2 TOR yeast: modulators of CIT2-GFP expression in yeast, primary screen, S. cerevisiae, GFP fusion, multiplex flow cytometry, MLPCN library. S. cerevisiae CIT2-GFP strain, 3 h; 100 means same as DMSO wells. GFP response vs DMSO, % at 10 µM. 320,000 tested, 0.065% active. AID 2029, 2009;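 active = GFP response relative to DMSO above a set limit, near the screen mean plus 3 SD, cut at about 150% in these data; inconclusive = Fewer than 70 cells measured for a yeast strain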;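 also: ratio of well median GFP fluorescence to mean of DMSO wells on the plate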
# AGP1-GFP MLPCN: modulators of AGP1-GFP expression in yeast TOR pathway, primary screen, cell-based, multiplex flow cytometry, S. cerevisiae, MLPCN library | GFP response vs DMSO, % at 10 µM | 320,000 tested, 0.02% active | 3 h; GFP as percent of DMSO wells;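 active = GFP response relative to DMSO above a set limit, near screen average plus 3 SD, cut at about 150% in these data; inconclusive = fewer than 70 cells counted for the yeast strain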;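 also: median GFP channel fluorescence of the gated AGP1 strain per well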
# LAP4 TOR yeast: modulators of LAP4-GFP expression in yeast, primary screen, S. cerevisiae, multiplex flow cytometry, MLPCN library. 3 h; median GFP as percent of DMSO wells. AID 2023, 2009. GFP response vs DMSO, % at 10 µM. 320,000 tested, 0.34% active;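 active = GFP response vs DMSO above a set limit, about the screen mean plus 3 SD, cut at about 150% in these data; inconclusive = under 70 cell events counted for the yeast strain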
# RPL19A-GFP yeast: RPL19A-GFP expression modulators in yeast, primary screen, cell-based, S. cerevisiae, multiplex flow cytometry, MLPCN | AID 2025, 2009 | S. cerevisiae RPL19A-GFP strain, 3 h; hits give low values | 330,000 tested, 0.3% active | percent response vs DMSO, % at 10 µM;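 active = percent response vs DMSO below 50%; inconclusive = fewer than 70 events counted for the yeast strain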;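 also: median channel GFP fluorescence of the barcoded RPL19A-GFP strain; ratio of sample median GFP to plate DMSO average so 100% = DMSO; lower means less RPL19A-GFP as with rapamycin TOR inhibition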
# MEP2-GFP yeast: modulators of MEP2-GFP levels in yeast, primary screen, S. cerevisiae, multiplex flow cytometry, MLPCN library | S. cerevisiae MEP2-GFP strain, 3 h; 100% = DMSO control level | GFP response vs DMSO, % at 10 µM | 330,000 tested, 0.51% active | AID 2016, 2009;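 active = GFP response versus DMSO above a set limit, roughly screen mean plus 3 SD, cut at about 180% in these data; inconclusive = fewer than 70 cells counted for a yeast strain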;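 also: median GFP fluorescence of the barcode-gated MEP2-GFP cells per well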
# LAP4-GFP pick2: LAP4-GFP expression modulators in yeast, confirmation, cell-based, second cherry pick, flow cytometry; shares compounds with LAP4 TOR yeast; S. cerevisiae LAP4-GFP strain, 3 h; GFP response vs DMSO, % at 10 µM; 590 tested, 20% active;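 active = GFP signal as percent of the solvent control above about 150%, meaning raised reporter expression, limit read from the data; inconclusive = fewer than 70 cells counted in the well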;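 also: ratio of well median GFP fluorescence to plate DMSO mean so 100% = DMSO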
# MEP2-GFP pick2: modulators of MEP2-GFP levels in yeast, confirmation, S. cerevisiae, flow cytometry GFP, second cherry picks; shares compounds with LAP4 TOR yeast; GFP response vs DMSO, % at 10 µM; S. cerevisiae MEP2-GFP strain, 3 h; 590 tested, 10% active;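 active = GFP signal above 150% of the solvent control wells, that is a rise of more than half; inconclusive = fewer than 70 yeast cells counted in the well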;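 also: median channel GFP fluorescence of all gated yeast cells per well; ratio of median GFP to plate DMSO average so 100% = DMSO level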
# RPL19A GFP CP2: RPL19A-GFP modulators in TOR pathway yeast, confirmation, cell-based, S. cerevisiae, flow cytometry, second cherry pick; 590 tested, 3% active; GFP response vs DMSO, % at 10 µM; S. cerevisiae RPL19A-GFP strain, 3 h; hits give low values; 100% means same as DMSO wells; shares compounds with LAP4 TOR yeast;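 active = under 65% GFP response relative to DMSO; inconclusive = yeast strain with under 70 measured events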;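 also: median GFP channel fluorescence per well over the all cells gate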
# CIT2 GFP CP2: modulators of CIT2-GFP expression in yeast, confirmation, flow cytometry, second cherry pick, single plex. shares compounds with LAP4 TOR yeast. S. cerevisiae CIT2-GFP strain, 3 h; DMSO control wells read 100%. GFP response vs DMSO, % at 10 µM. 590 tested, 8% active. AID 2624, 2010;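 active = GFP response vs DMSO above about 150%, limit read from the data; inconclusive = fewer than 70 events counted for a yeast strain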;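 also: median green fluorescence per well over all gated yeast cells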
# AGP1 GFP CP2: AGP1-GFP expression modulators, hit retest, confirmation, cell-based, flow cytometry, S. cerevisiae, cherry pick set 2 | shares compounds with LAP4 TOR yeast | S. cerevisiae AGP1-GFP strain, 3 h | percent response vs DMSO, % at 10 µM | 590 tested, under 10 active;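 active = over 150 percent of DMSO response; inconclusive = yeast strain measured with under 70 events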;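 also: median GFP channel fluorescence over all cells without mother daughter split; sample median GFP divided by mean DMSO control so 100% equals DMSO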
# s288c autofluor: compound autofluorescence in yeast s288c, dose response, artefact control for yeast TOR pathway GFP screen, s288c strain. shares compounds with LAP4 TOR yeast. S. cerevisiae s288c, 520 nm autofluorescence, flow cytometry, 3 h; hits give high values; zero means same as solvent-only cells. fluorescence change (kMESF span) at 33 µM. 610 tested, under 10 active;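 active = fluorescence span over the dose series, or activity score, above about 33, limit read from the data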
# s288c autofl DR: autofluorescence of compounds in yeast s288c, dose response, artefact control for yeast TOR pathway GFP screen, primary hits, KU SAR, s288c parental | shares compounds with LAP4 TOR yeast | S. cerevisiae s288c parental, compound autofluorescence, flow cytometry, 3 h | fluorescence change (span) at 33 µM | 110 tested, under 10 active | AID 488829, 2010;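 active = fluorescence change span, or the activity score built from it, above 25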
# TORC1 bypass gr: wild-type yeast growth inhibition sparing TORC1 bypass cells, mechanism study for yeast TOR pathway GFP screen, BY4741 wild type, TORC1 bypass strain | shares compounds with LAP4 TOR yeast | S. cerevisiae BY4741 spot growth rating, 48-72 h; hits give low values | growth rating (0-3) at 30 µM | 120 tested, under 10 active;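 active = growth rating at most 1 for wild type yeast while the TORC1 bypass strain still grows fully, rated 3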
# * hit, by the source's call; ? = inconclusive; . = no result shown; ! = not active in a repeat.
SMILES,CIT2 TOR yeast,AGP1-GFP MLPCN,LAP4 TOR yeast,RPL19A-GFP yeast,MEP2-GFP yeast,LAP4-GFP pick2,MEP2-GFP pick2,RPL19A GFP CP2,CIT2 GFP CP2,AGP1 GFP CP2,s288c autofluor,others
CC(C)(C)c1ccc(NC(=O)COC(=O)c2ccc([N+](=O)[O-])s2)cc1,95,46,211*,70,168,226*,223*,86,131,80,4.5,s288c autofl DR=1.4;TORC1 bypass gr=0
C#CCOCCOCCOCCNc1nc(N2CCN(C(=O)CCCCCCCCCCNC(=O)Cn3cc(CCCCCN)nn3)CC2)nc(N2CCN(C(=O)CCCCCCCCCCNC(=O)[C@H]([C@@H](C)CC)n3cc(CCCCN=C(N)N)nn3)CC2)n1,78,77,151*,86,81,114,133,96,117,106,.,
Oc1c(Br)cc(Br)cc1C=Nc1ccc2c(c1)OCCO2,85,86,83,108,94,.,.,.,.,.,.,
Cc1ccccc1[C@]1(C)ON(c2ccccc2C(F)(F)F)C1=O,81,81,122,95,81,117,102,104,114,102,0.4,
COC(=O)c1nc(-c2ccccc2)n[nH]1,86,97,100,102,106,.,.,.,.,.,.,
Cc1cc[n+](-c2ccccc2)c2ccccc12,91,99,100,103,102,.,.,.,.,.,.,
Cc1ccc(N2C(=O)C(Cl)=C(Nc3c(C)n(C)n(-c4ccccc4)c3=O)C2=O)cc1,95,101,102,104,103,.,.,.,.,.,0.3,
COc1ccc(S(=O)(=O)NCCc2cn3nc(C)c(C)nc3n2)cc1F,98,23,85,62,120,98,100,99,100,98,.,
O=C(NC(=S)Nc1ccc2oc(=O)ccc2c1)c1cccc(F)c1,108,100,92,101,105,.,.,.,.,.,.,
Cc1onc(-c2ccccc2)c1C(=O)Nc1nnc(-c2ccncc2)s1,93,99,109,102,104,.,.,.,.,.,.,
CC(C)CN(c1ccccc1)S(=O)(=O)c1nnc(NC(=O)C(C)C)s1,97,96,92,101,102,.,.,.,.,.,.,
CCN1C(=O)/C(=C\C(=O)c2cccs2)c2cc(Br)ccc21,78,91,196*,100,98,.,.,.,.,.,1.6,
Fc1ccc(OCc2nc3ccccc3s2)cc1,86,97,102,93,96,.,.,.,.,.,.,
CCOc1ccc(NC(=O)CN(C)C(=O)CCCOc2ccc(Br)cc2)cc1OCC,90,108,121,102,102,.,.,.,.,.,.,

# Source: PubChem (NMMLSC)
